Several values for one entry are separate records, joined by “and”; a condition that tells them apart may be missing. Identical values can stand only once. Inconclusive results are not listed. A number with no mark means an inactive call. Activity calls are given as the source filed them.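 Rule for the calls: active = dose-dependent loss of cell ATP signal giving a full or clear fitted curve, ranked by lower potency value; inconclusive = weak partial curve or response only at the top dose; inactive = no loss of viability signal.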
Potency is the fitted concentration of half-maximal effect.

This test is described as follows: Cell Viability - Jurkat (AID 426).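 Note: cells exposed to compound for 40 hours at 37 °C before ATP read.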 The conditions noted are these: qHTS. The source says: NIH Chemical Genomics Center [NCGC]
NIH Molecular Libraries Screening Centers Network [MLSCN]
National Institutes of Environmental Health Sciences [NIEHS]
National Toxicology Program [NTP]
We have developed a 1536-well cell-based assay for quantitative high throughput screening (qHTS) against a number of cell lines to determine in vitro cytotoxicity of small molecules. This particular assay uses the Jurkat cell line (Clone E6-1) which is derived from the human T cell leukemia.
NCGC Assay Protocol Summary:
The CellTiter-Glo luminescent cell viability assay (Promega) is a homogeneous method to measure the number of viable cells in culture. The end point readout of this assay is based on quantitation of intracellular ATP, an indicator of metabolic activity, using the luciferase reaction. Luciferase catalyzes the oxidation of beetle Luciferin to oxyluciferin and light in the presence of ATP. The luminescent signal is proportional to amount of ATP present.
Using the CellTiter-Glo luminescent cell viability assay, the amount of cellular ATP was measured in the Jurkat cell line with complete culture medium following compound treatment for 40 hours. The assay was performed in opaque white Kalypsys 1536-well plates. In the screen, tamoxifen and doxorubicin were used as positive controls. Library compounds were measured for their ability to cause acute toxicity in the cell line, as reflected by a decrease in intracellular ATP levels, in a concentration-dependent manner. […] AC50 values were determined from concentration-response data modeled with the standard Hill equation.
qHTS protocol for CellTiter Glo Jurkat cellular assay
[Step] [Parameter] [Value] [Description]
1. Reagent; 5 uL; 5000 Jurkat cells/well
3. Controls; 23 nL; Tamoxifen 0.34 uM to 100 uM & Doxorubicin 0.02 nM to 100 uM
4. Time; 40 hr; 37 °C incubation
5. Reagent; 5 uL; CellTiter Glo reagent
6. Time; 20 min; Room Temperature
7. Detection; Luminescence; Viewlux plate reader
Keywords: cell viability, cytotoxicity, Jurkat cell line, luminescence, NTPHTS, NTPHTS_NCGC, NIEHS, EPA, DSSTox, MLSMR, MLSCN, NIH Roadmap, qHTS, NCGC
Take `CCCCCCCCn1sccc1=O`: the Potency is 7.52 µM (active). The figure for `CN(C)c1ccc(N=O)cc1` is 2.5 µM (active). Then `[CH3][Hg][Cl]`, with 1.49 µM (active); and `O=C(CCl)c1ccccc1`, with 9.5 µM (active); and `ClC1=C(Cl)C2(Cl)C3C(Cl)C(Cl)CC3C1(Cl)C2(Cl)Cl` (configuration not stated), with 60.7 µM (active). For the compound `c1ccc2cc3c(cc2c1)-c1cccc2cccc-3c12`, the Potency is greater than 92 µM. Then `Nc1ccccc1C(=O)OCCc1ccccc1`, with greater than 92 µM; and `O=C1C2(Cl)C3(Cl)C4(Cl)C(Cl)(Cl)C5(Cl)C3(Cl)C1(Cl)C5(Cl)C24Cl` (configuration not stated), with 32.8 µM (active) and 53.4 µM (active); and `O=[N+]([O-])C(Br)Br`, with 24.4 µM (active).

Take `COP(=O)(OC)O/C(=C\Cl)c1cc(Cl)c(Cl)cc1Cl`: the Potency is 32.2 µM (active).

Regarding `N#CSCSC#N`, the Potency is 3.31 µM (active). The figure for `Cc1ccc2ccccc2c1C` is greater than 92 µM; for `O=C(O)C1C(C(=O)O)C2(Cl)C(Cl)=C(Cl)C1(Cl)C2(Cl)Cl` (configuration not stated) it is greater than 92 µM; for `O=[N+]([O-])c1ccccc1Cl` it is greater than 92 µM. As to `Oc1c(Br)c(Br)c(Br)c(Br)c1Br`, the Potency was 39.1 µM (active). Then `CC(C)CC(C)Nc1ccc(Nc2ccccc2)cc1` (configuration not stated), with 64.1 µM (active); and `FC(F)(F)c1ccc(Cl)cc1`, with greater than 92 µM. The figure for `C[C@@H]1CC[C@@]2(OC1)O[C@H]1[C@@H](O)[C@H]3[C@@H]4CC[C@H]5C[C@@H](O[C@@H]6O[C@H](CO)[C@H](O[C@@H]7O[C@H](CO)[C@@H](O)[C@H](O[C@@H]8OC[C@@H](O)[C@H](O)[C@H]8O)[C@H]7O[C@@H]7O[C@H](CO)[C@@H](O)[C@H](O[C@@H]8O[C@H](CO)[C@@H](O)[C@H](O)[C@H]8O)[C@H]7O)[C@H](O)[C@H]6O)[C@H](O)C[C@]5(C)[C@H]4CC[C@]3(C)[C@H]1[C@@H]2C` is 0.573 µM (active); for `C#CCO` it is greater than 92 µM; for `Cc1ccc(O)cc1C` it is greater than 92 µM. Turning to `N#CC(Cl)Cl`, the Potency is 6.52 µM (active). As to `O=[N+]([O-])c1cc(C(F)(F)F)cc([N+](=O)[O-])c1Cl`, the Potency is 32.8 µM (active).

Source of the values: PubChem BioAssay (NCATS).
